Source: PubChem
The list is not random: actives were taken first. Their share in the collection is about 4.8%.
AI-2 QS modul: modulates the Vibrio harveyi AI-2 quorum sensing system. Vibrio harveyi JMH597 AI-2 luminescence/OD600 ratio, 9 h; active compounds read low; strain lacks LuxN and CqsS sensors; 0 = neutral-control median. activity change, % at 7.5 µM. 300,000 tested, 0.4% active. AID 2094; in the data active means activity change below about -75%, passing the limit was not always enough; inconclusive means no clear call, values can overlap the other calls;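 further: luminescence divided by OD600 gain over 9 h not by final OD600 alone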
ALR H2O2 inh: inhibitors of human sulfhydryl oxidase ALR. P55789. purified ALR, DTT oxidation, H2O2 HRP-luminol luminescence. inhibition, % (test concentration not listed). 290,000 tested, 3.8% active. AID 485317;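 active means mean replicate inhibition above about 79%, with every replicate also reaching it, limit read from the data; inconclusive means only one of the two criteria met; inactive means mean below limit and not every replicate reaching it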
Target sequence (P55789 whole entry, looked up): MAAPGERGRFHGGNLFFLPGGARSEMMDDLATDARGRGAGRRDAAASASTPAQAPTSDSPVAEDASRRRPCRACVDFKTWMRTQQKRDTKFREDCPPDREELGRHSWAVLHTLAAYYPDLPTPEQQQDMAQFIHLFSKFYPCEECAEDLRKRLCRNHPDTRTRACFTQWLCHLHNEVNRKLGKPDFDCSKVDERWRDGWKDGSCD
HIF activator: HIF pathway transcriptional activation. AID 1910. U2OS HRE-luciferase reporter, luminescence; normalized: DMSO 0%, desferrioxamine 100%. activation, % at 7.5 µM (by protocol). 300,000 tested, 0.32% active;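 active means mean activation of at least 10% of the iron chelator positive control signal, with at least half of replicates also reaching 10%; inconclusive means mean and replicate majority disagree about reaching 10%; inactive means mean and most replicates under 10%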
Mot1-301 SUMO: inhibitors of SUMOylation pathway: yeast Mot1-301 growth rescue; growth rescue, % at 18.8 µM; S. cerevisiae Mot1-301 growth rescue, ATP luminescence, 38.5C; percent above DMSO median, 100 means doubled; AID 2716; 320,000 tested, 1% active;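 active means every valid replicate shows activation above 250% relative to neutral control wells; inactive means the rest, any valid replicate at or below 250%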;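 further: OY570 slx delta 5 strain wells were the positive control but not used for scaling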
The depositor's hits bear a star; ? = inconclusive; · = not tested or not shown.

SMILES	AI-2 QS modul	ALR H2O2 inh	HIF activator	Mot1-301 SUMO
O=C1NC(=O)/C(=C/c2cccc3ccccc23)S1	72	39	0	21
CCOC(=O)c1ccc(NC(=O)C2CCCN(S(=O)(=O)c3cnc[nH]3)C2)cc1 (configuration not stated)	6	95*	·	1
O=C(c1ccc(CS(=O)Cc2ccc(Cl)cc2)o1)N1CCN(c2ccccc2)CC1 (configuration not stated)	8	93*	0	0
CCc1nc(C(N)=O)c2[nH]c(=O)n(-c3ccc(OC)cc3OC)c2n1	29	-18	0	-24
COc1ccc(CCC(=O)NNC(=O)Nc2cccc(Cl)c2)cc1	14	0	0	-2
CCOC(=O)C1CCN(C(=O)c2ccc(S(=O)(=O)Nc3ccccc3OC)cc2)CC1	·	-1	·	1
Cc1ccc(NC(=O)CCn2c(=O)[nH]c3ccsc3c2=O)cc1F	22	5	-19	-4
Cc1ccc2nc(NCCCO)nc(-c3ccccc3)c2c1	20	-7	0	7
Cc1ccc(CNc2ccc3c(c2)nc(C)n3C)cc1	-3	·	?	8
COc1ccc(-c2cc(C(F)(F)F)c(C#N)c(SCC(=O)O)n2)cc1OC	-3	·	0	304*
COCCNC(=O)CN1CCOc2ccccc21	16	·	0	14
C=CCNC(=O)/C(C#N)=C\c1cc(Cl)c(OCC)c(OC)c1	16	98*	-1	3
O=C(CNC(=O)C12CC3CC(CC(C3)C1)C2)Nc1ncccc1O	·	-14	·	10
CSC1=NSC2=NC(=O)/C(=C\c3coc4ccccc4c3=O)C(=N)N12	·	97*	·	20
Cc1ccc(NC(=O)CC2NCCNC2=O)cc1 (configuration not stated)	7	-6	0	2
CS(=O)(=O)c1ccccc1-c1nnc(NC(=O)Cc2ccccc2)o1	21	-2	0	20
CCOc1ccc(/C=C/C(=O)c2ccccc2)cc1OC	17	7	?	-14
COc1cc(NCCC(=O)c2cccs2)c(OC)cc1Cl	23	100*	-1	-5
OCc1ccccc1SSc1ccccc1CO	28	98*	0	-27
Cc1cc(N)n2ncc(-c3cccc(Br)c3)c2n1	·	-6	·	40
O=C(CCN1CCOCC1)NNC(=S)NC(=O)c1ccc(Br)cc1	49	99*	0	22
CCC1CCc2sc(C(=O)O)cc2C1 (configuration not stated)	65	·	65*	28
COc1cc(/C=N/Nc2ccc(Cl)c(C(=O)O)c2)ccc1OC(=O)c1cccs1	·	97*	·	-10
COc1ccc(N(C)S(=O)(=O)c2cccc(C(=O)Nc3nc(C)c(C(C)=O)s3)c2)cc1	·	99*	·	12
Cc1cccc(-n2c(Cc3cc(=O)[nH]c(=O)[nH]3)nnc2SCC(=O)N2CCc3ccccc32)c1	20	-3	1	3
SMILES	AI-2 QS modul	ALR H2O2 inh	HIF activator	Mot1-301 SUMO
CN(C(=O)CSc1ncccn1)C1CCS(=O)(=O)C1 (configuration not stated)	22	·	-1	136
Cn1c(SCC(=O)c2cc3ccccc3o2)nnc1-c1ccccc1	8	97*	0	-1
CCOCCn1c(CN2CCN(c3cccc(Cl)c3)CC2)nc2c1c(=O)n(C)c(=O)n2C	13	·	0	49
COc1cc(C(=O)c2ccccc2)c(OC)cc1C(=O)Nc1ccc(O)cc1	10	100*	0	57
COc1ccc(/C(N)=N/OC(=O)/C=C/c2ccccc2)cc1	6	1	2	154
CCCCn1c(N)c(N(CC(C)C)C(=O)C2CC(=O)N(Cc3ccccc3)C2)c(=O)[nH]c1=O (configuration not stated)	-6	1	-2	-7
CC(C)c1ccc(OCC(=O)NNC(=O)c2cnccn2)cc1	-83*	-20	0	-38
CCc1cc(=O)oc2cc(C)cc(OCC(=O)NCC3CCC(C(=O)O)CC3)c12 (configuration not stated)	21	·	0	-6
CC(CCc1ccccc1)NC(=O)CN1CCN(c2ccccc2)CC1 (configuration not stated)	20	99*	0	33
O=C(CN1C(=O)CCC1=O)Nc1nc(-c2ccccn2)cs1	-19	-22	0	109
C=CCn1c(NCCO)nc2sc3c(c2c1=O)CCC3	32	86*	0	-10
CN(Cc1cccs1)C(=O)COC(=O)CNC(N)=O	3	-7	0	·
COc1ccc(NC(=O)CN2C(=O)NC3(CCCCC3C)C2=O)cc1OC (configuration not stated)	·	·	·	-19
Cc1c(Cl)c(-c2n[nH]c(=S)n2CC(C)C)nn1C	-5	93*	0	10
CC(C)Cn1c(-c2nn(C)cc2Cl)n[nH]c1=S	32	10	0	3
NC1CCN(c2c(F)cc3c(=O)c(C(=O)O)cn(C4CC4)c3c2Cl)C1 (configuration not stated)	-88*	·	0	14
Cc1noc(C)c1CSCC(=O)N(C)CC(=O)Nc1ccccc1C(F)(F)F	·	8	·	-8
CCCCn1c(N)c(N(C)C(=O)c2cc3c(s2)CCCCC3)c(=O)[nH]c1=O	·	-1	·	-14
CCN(Cc1nc2ccccc2c(=O)[nH]1)C(=O)c1cc2c(s1)CCCCC2	·	-1	·	6
COc1cc(/C=N/n2c(-c3ccccc3)n[nH]c2=S)ccc1O	29	99*	0	46
CCOC(=O)Cc1cc(=O)n2[nH]cc(-c3ccc(Cl)cc3)c2n1	68	99*	0	-1
Cc1cccc(OCCNC(=O)CCNS(=O)(=O)c2ccc3ccccc3c2)c1	·	-4	·	-11
Cc1cn2c(=O)c(C(=O)NCc3ccc4c(c3)OCO4)cnc2s1	-9	0	0	1
COc1ccc(NS(=O)(=O)c2ccc3oc(=O)c4[nH]c(=O)c(=O)n(C)c4c3c2)cc1	10	4	0	-9
Cc1ccc(N2CCC(N3CCN(C4CCCCC4)C(CCO)C3)CC2)cc1 (configuration not stated)	8	99*	0	-1
CSc1nc(O)c(Nc2cccc(Cl)c2)c(=O)[nH]1	31	89*	-1	3
O=C(Nc1nc2c(s1)CCCC2)c1ccc2ncsc2c1	-21	43	0	26
Cc1ccc2[nH]c(C(=O)NN=C3CCCCC3)c(-c3ccccc3)c2c1	12	·	0	-1
O=C(CC(NCCc1ccccc1)C(=O)O)Nc1ccc(O)cc1 (configuration not stated)	17	91*	0	180
